Reference: PubChem BioAssay (NCATS)
Results filed as inconclusive are left out. Entries that show only a call come without a potency. Unmarked numbers belong to inactive results. Calls of active or inactive are those of the source. Calls come from the whole dose curve; as a rule, active = well fitted inhibition curve with a large enough effect; inconclusive = small, poorly fitted or top-dose-only effect; inactive = flat fitted curve, though single readings scatter.

experiment: Primary qHTS for inhibitors of nuclear receptor binding SET domain protein 2 (NSD2) in an isogenic RCH-ACV NSD2 p.E1099K mutant (9B) (AID 1645876); conditions: RCH-ACV (leukaemia line) NSD2 E1099K (9B) viability, CellTiter-Glo, 72 h; series mostly up to 44.9 µM; note: nearly all actives have a fitted effect of over 70% in size
Potency is the fitted concentration of half-maximal effect.

Question: Which activity change, negative = viability loss does the source give for `C[C@@H]1O[C@@H](O[C@H]2[C@H](O[C@H]3[C@H](O[C@H]4CC[C@@]5(C)C(CC[C@]6(C)C5CC=C5[C@@H]7CC(C)(C)CC[C@]7(C(=O)O[C@@H]7O[C@H](CO)[C@@H](O[C@@H]8O[C@@H](C)[C@H](O)[C@@H](O)[C@H]8O)[C@H](O)[C@H]7O)CC[C@]56C)C4(C)C)OC[C@H](O)[C@@H]3O)O[C@H](CO)[C@@H](O)[C@@H]2O)[C@H](O)[C@H](O)[C@H]1O` (stereo not given in full) here?
Answer: -8.33% [at 9.23 µM]

Question: For `C=C1C(=O)OC2CC(C)=C(C(C)CCCO)C(O)C12` (stereo not given), which Potency is on record?
Answer: inactive

Question: For `C/C=C1\[C@H](O[C@@H]2O[C@H](CO)[C@@H](O)[C@H](O)[C@H]2O)OC=C(C(=O)OC)[C@H]1CC(=O)O`, which Potency is on record?
Answer: inactive

Question: For `CCOc1ccc2nc(SCCN3CCOCC3)[nH]c2c1`, which Potency is on record?
Answer: inactive

Question: Which Potency does the source give for `C=C1CCC2C(C)(C)C(O)CCC2(C)C1CCC(C)CCOC(C)=O` (stereo not given) here?
Answer: inactive

Question: For `O=C(NOCC(O)CO)c1ccc(F)c(F)c1Nc1ccc(I)cc1F` (stereo not given), which Potency is on record?
Answer: inactive

Question: With `C/C=C/c1ccc(O[C@@H]2O[C@H](CO)[C@@H](O)[C@H](O)[C@H]2O)c(OC)c1` as the compound, how does the Potency read?
Answer: inactive

Question: With `C[C@@H]1CCC2C(C)(C)[C@H](O)CC[C@]2(C)[C@@]12Cc1c(O)cc3c(c1O2)CNC3=O` (stereo not given in full) as the compound, how does the Potency read?
Answer: inactive

Question: Which Potency does the source give for `C=C[C@@]12COC(=O)C(=C)C1[C@@H](O)[C@H](C(=C)C(=O)OC)[C@@H](OC(=O)C(=C)CO)C2` (stereo not given in full) here?
Answer: 8.93 µM (active)

Question: For `CN[C@H](CC(C)C)C(=O)N[C@H]1C(=O)N[C@@H](CC(N)=O)C(=O)N[C@H]2C(=O)N[C@H]3C(=O)N[C@H](C(=O)N[C@H](C(=O)O)c4cc(O)cc(O)c4-c4cc3ccc4O)[C@H](O[C@H]3C[C@](C)(N)[C@@H](O)[C@H](C)O3)c3ccc(c(Cl)c3)Oc3cc2cc(c3O[C@@H]2O[C@H](CO)[C@@H](O)[C@H](O)[C@H]2O[C@H]2C[C@](C)(NCc3ccc(-c4ccc(Cl)cc4)cc3)[C@@H](O)[C@H](C)O2)Oc2ccc(cc2Cl)[C@H]1O`, which Potency is on record?
Answer: inactive

Question: With `C[C@H]1C(=O)N2c3ccccc3[C@@]3(O)C[C@@H]4C(=O)N[C@](C)(c5nc6ccccc6c(=O)n54)N1[C@@H]23` as the compound, how does the Potency read?
Answer: inactive

Question: With `COc1cc2c(cc1O)[C@H](c1ccc(O[C@@H]3O[C@H](CO)[C@@H](O)[C@H](O)[C@H]3O)c(OC)c1)[C@@H](CO)[C@](O)(CO)C2` as the compound, how does the Potency read?
Answer: inactive

Question: Which Potency does the source give for `CC[C@H](NC(=O)[C@H](CS(=O)(=O)CC1CC1)N[C@@H](c1ccc(F)cc1)C(F)(F)F)C(=O)C(=O)NC1CC1` here?
Answer: inactive

Question: For `COc1c2c(c(C)c3c1C(=O)OC3)O[C@@]1(C)CC(O)C(C(C)(C)O)[C@](C)(CCC(=O)O)[C@H]1C2` (stereo not given in full), which Potency is on record?
Answer: inactive

Question: Which Potency does the source give for `CC(=O)OCC1(O)CCC2C(COC3OC(CO)C(O)C(O)C3OC(=O)/C=C/c3ccc(O)cc3)=COC(OC(=O)CC(C)C)C21` (stereo not given) here?
Answer: inactive

Question: Which Potency does the source give for `C=CC1C(OC2OC(CO)C(O)C(O)C2O)OC=C(C(=O)OC)C1CC1CC(=O)CC(CCc2ccc(O)cc2)O1` (stereo not given) here?
Answer: inactive

Question: Which Potency does the source give for `O=C1CCC(=O)N(O)CCCCCNC(=O)CCC(=O)N(O)CCOCCNC(=O)CCC(=O)N(O)CCCCCN1` here?
Answer: inactive

Question: Which activity change, negative = viability loss does the source give for `CC(C)C[C@H](CC(=O)NO)C(=O)N[C@H](C(=O)N[C@@H](C)C(=O)NCCN)C(C)(C)C` here?
Answer: -8.25% [at 9.23 µM]

Question: Which Potency does the source give for `CCC(C)/C=C(C)/C=C/c1cc2c(cn1)C(=O)C(C)(OC(C)=O)C(O)=C2Cl` (stereo not given) here?
Answer: inactive

Question: Which Potency does the source give for `CCOc1ccc(S(=O)(=O)n2c(C)nc3ccccc32)cc1` here?
Answer: 8.93 µM (active)

Question: For `C[C@@]12CC[C@@H]3[C@@](CC[C@H]4[C@@]3(C)CCC[C@@]4(C)C(=O)O)(CC1=O)C2`, which Potency is on record?
Answer: inactive

Question: With `C=C1C(OC(C)=O)CCC2(C)CC3(OC)OC(=O)C(C)=C3CC12` (stereo not given) as the compound, how does the Potency read?
Answer: inactive

Question: Which Potency does the source give for `FC(F)(F)c1cc(-c2ncn(/C=C\c3nnco3)n2)cc(C(F)(F)F)c1` here?
Answer: 2.3 µM (active)

Question: For `C[C@@H]1CCC/C=C/[C@H]2CC(=O)C[C@@H]2[C@@H](O)/C=C/C(=O)O1`, which Potency is on record?
Answer: inactive

Question: With `CC(C)(O)/C=C/CC(C)(O)C1C(O)CC2(C)C3CCC4C(C)(C)C(=O)CCC4(C)C3CCC12C` (stereo not given) as the compound, how does the Potency read?
Answer: inactive

Question: Which Potency does the source give for `CC1CCC2C(C)(C)[C@@H](O)CC[C@]2(C)C12Cc1c(O)cc3c(c1O2)CN(C(CCC(=O)O)C(=O)O)C3=O` (stereo not given in full) here?
Answer: inactive

Question: Which Potency does the source give for `C[C@H]1CC[C@@]2(OC1)O[C@H]1CC3C4CC[C@H]5C[C@@H](O)[C@H](O)C[C@]5(C)C4=CC(=O)[C@]3(C)[C@H]1[C@@H]2C` (stereo not given in full) here?
Answer: inactive

Question: With `C/C=C1\[C@H](O[C@@H]2O[C@H](CO)[C@@H](O)[C@H](O)[C@H]2O)OC=C2C(=O)OCCc3ccc(O)c(c3)Oc3ccc(cc3)CCOC(=O)C[C@H]21` as the compound, how does the Potency read?
Answer: inactive

Question: With `CC[C@H]1OC(=O)[C@](C)(F)C(=O)[C@H](C)[C@@H](O[C@@H]2O[C@H](C)C[C@H](N(C)C)[C@H]2O)[C@](C)(OC)C[C@@H](C)C(=O)[C@@H](C)[C@H]2N(CCCCn3cc(-c4cccc(N)c4)nn3)C(=O)O[C@]12C` as the compound, how does the Potency read?
Answer: 20.5 µM (active)

Question: For `COC(=O)C1=CO[C@@H](O[C@@H]2O[C@H](CO)[C@@H](O)[C@H](O)[C@H]2O)[C@@H]2C(COC(C)=O)=C[C@H](O)[C@H]12`, which Potency is on record?
Answer: inactive

Question: With `CC(C)C(NC(=O)c1ccc2ccccc2n1)C(=O)NC(CC(=O)O)C(=O)COc1c(F)cccc1F` (stereo not given) as the compound, how does the Potency read?
Answer: inactive

Question: For `CC(C)CNCc1ccc(-c2ccccc2S(=O)(=O)N2CCCC2)cc1`, which Potency is on record?
Answer: inactive

Question: Which Potency does the source give for `C=CC(C)(C)C12C=C(OC)C(=O)N3C(C(C)C)C(=O)NC31N(OC)c1ccccc12` (stereo not given) here?
Answer: inactive

Question: Which Potency does the source give for `COc1c2cc(c(O)c1OC)-c1cc(ccc1O)CCC(O)CCCC2` (stereo not given) here?
Answer: inactive

Question: Which Potency does the source give for `Cc1cn(C2C=CC(CO)O2)c(=O)[nH]c1=O` (stereo not given) here?
Answer: inactive

Question: With `COc1cc2c3c(cc4ccccc4c3c1O)NC2=O` as the compound, how does the Potency read?
Answer: inactive

Question: With `Cc1cc(O)cc(O[C@@H]2O[C@H](CO)[C@@H](O)[C@H](O)[C@H]2O)c1` as the compound, how does the Potency read?
Answer: inactive

Question: Which Potency does the source give for `COc1c2c(c(C)c3c1C(=O)OC3)O[C@@]1(C)CCC3(C(C)(C)O)OC(=O)CC[C@]3(C)[C@H]1C2` (stereo not given in full) here?
Answer: inactive

Question: With `O=C(OC[C@H]1O[C@H](O[C@]2(CO)O[C@H](CO)[C@@H](O)[C@@H]2O)[C@H](O)[C@@H](O)[C@@H]1O)c1ccccc1` as the compound, how does the Potency read?
Answer: inactive

Question: For `C=C(C(=O)O)C1CC2=C(C)CCCC2(C)C[C@@H]1O` (stereo not given in full), which Potency is on record?
Answer: inactive
